Shown are actives, neighbours in structure and some others; about 10% of the full set was active somewhere.
SW480 rerep = inducers of DNA re-replication in SW480 colon cancer cells; SW480 DNA re-replication, Hoechst DNA content imaging, 48 h; 1.8% of 340,000 active; AID 624297; Potency, µM (doses to about 46.1 µM), usual class: activators; note: nearly all actives have a fitted effect of over 55% in size
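Readout is total intensity of Hoechst-stained nuclei, excited at 405 nm and collected at 500-530 nm. Compound treatment lasted 48 hr at 37 C in 5% CO2 before staining.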
VP16 counter = counter-screen for ROR gamma inhibitors: Gal4-VP16 reporter | 3.5% of 310,000 active | Potency, µM (doses to about 53.6 µM), most hits filed as inhibitors | Drosophila S2 Gal4-VP16 UAS-luciferase, luminescence, 20 h;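 note: Gal4-VP16 expression switched on by copper sulfate through the metallothionein promoter; nearly all actives have a fitted effect of over 50% in size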
ELG1 repair inh = inhibitors of ELG1-dependent DNA repair in HEK293T cells; HEK293T ELG1-luciferase reporter, luminescence, 16 h; DNA damage induced by 5-fluorouridine; Potency, µM (series often up to 46.1 µM), hits mostly inhibitors; 2.3% of 330,000 active; AID 504467; note: nearly all actives have a fitted effect of over 55% in size
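Reporter activity after DNA damage by 5-fluorouridine is monitored. Compound-treated cells incubate 16 hr at 37 °C, then ONE-Glo is added for 30 min before luminescence reading.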
MCF10A rerep = inducers of DNA re-replication in MCF 10A breast cells; AID 624296; Potency, µM (top dose mostly 46.1 µM), actives largely listed as activators; 2.9% of 350,000 active; MCF 10A DNA re-replication, Hoechst nuclear intensity, 48 h; note: nearly all actives have a fitted effect of over 50% in size
RORgamma inh = inhibitors of mouse ROR gamma transcriptional activity; 5.4% of 310,000 active; AID 2551; Drosophila S2 Gal4-RORgamma UAS-luciferase reporter, 20 h; Potency, µM (top dose mostly 53.6 µM), usual class: inhibitors; note: nearly all actives have a fitted effect of over 60% in size
Target sequence (P51450 whole entry, looked up, the tested form may be a part): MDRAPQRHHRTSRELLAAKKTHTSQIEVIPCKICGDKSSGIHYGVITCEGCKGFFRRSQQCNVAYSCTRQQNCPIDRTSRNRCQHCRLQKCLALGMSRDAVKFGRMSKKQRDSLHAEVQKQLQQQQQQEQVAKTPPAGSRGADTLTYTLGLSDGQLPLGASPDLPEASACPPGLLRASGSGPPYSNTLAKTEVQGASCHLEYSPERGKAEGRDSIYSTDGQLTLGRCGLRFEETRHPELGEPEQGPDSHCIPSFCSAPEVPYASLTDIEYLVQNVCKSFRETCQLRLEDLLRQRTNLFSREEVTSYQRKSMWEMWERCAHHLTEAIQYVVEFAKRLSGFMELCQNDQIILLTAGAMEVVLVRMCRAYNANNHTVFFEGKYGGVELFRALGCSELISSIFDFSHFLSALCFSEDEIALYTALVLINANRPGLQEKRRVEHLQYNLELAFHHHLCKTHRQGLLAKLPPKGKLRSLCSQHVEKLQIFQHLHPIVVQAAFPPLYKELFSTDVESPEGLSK
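Schneider cells (Drosophila), stable Gal4 DBD–ROR gamma + UAS-luc; 1 hr cmpd preincubation; Cu2+ induction 700 uM final; 20 hr ambient; luminescence.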
Of the large screens only hits and unclear results are named; the others gave an inactive call. Calls come from the whole dose curve; as a rule, active = well fitted curve in the direction sought with a large enough effect; inconclusive = small, poorly fitted or top-dose-only effect, or another doubt; inactive = no such curve, though single readings can be large; an effect the other way counts as inactive or inconclusive.

O=C(O)[C@H](Cc1ccccc1)NC(=O)N1CCCCCC1	none
O=C(Cc1ccccc1F)Nc1ccc(S(=O)(=O)N2CCCC2)cc1	SW480 rerep inconclusive (no result: VP16 counter, RORgamma inh)
COc1cccc(N(CC(=O)NC2CCCCC2)C(=O)c2snc(C(N)=O)c2N)c1	RORgamma inh inconclusive
CC(C)CN1C(=O)/C(=C/c2ccco2)NC1=S	VP16 counter inconclusive, RORgamma inh inconclusive
C=C(C)COc1ccc(-c2n[nH]c(C)c2Oc2ccccc2OC)c(O)c1	ELG1 repair inh inconclusive, MCF10A rerep inconclusive, RORgamma inh 1.58µM
O=C(c1ccc(S(=O)(=O)NCC2CCCO2)cc1)N1CCN(c2cccc(Cl)c2)CC1 (stereo unspecified)	VP16 counter inconclusive, ELG1 repair inh 9.2µM, RORgamma inh inconclusive
O=C(NC(=S)Nc1ccccn1)c1cncc(Br)c1	VP16 counter 7.9µM, ELG1 repair inh inconclusive, RORgamma inh 7.9µM
N#Cc1c2c(c(Nc3ccccc3)n3c1nc1ccccc13)CCC2	MCF10A rerep 16µM
Cc1ccc(S(=O)(=O)N2CCC(C(=O)OCC(=O)Nc3cc(S(C)(=O)=O)ccc3Cl)CC2)cc1C	none
COc1ccc(CNC(=O)CSc2nnc(-c3ccc(NC(C)=O)cc3)n2C)cc1	none (no result: ELG1 repair inh)
CCSc1cc(C)nc2c(-c3ccc(Cl)cc3)c(C)nn12	SW480 rerep 18.4µM, MCF10A rerep 14.6µM
O=C(Cn1cc(S(=O)(=O)N2CCN(c3ccccc3F)CC2)c2ccccc2c1=O)NCCCN1CCCCCC1	SW480 rerep 20.6µM, MCF10A rerep inconclusive
O=S(=O)(c1ccc(N2CCCC2)cc1)C(F)(F)F	VP16 counter 5.62µM, RORgamma inh inconclusive
CCOC(=O)C1(CCc2ccccc2)CCN(C(=O)CCn2cnnn2)CC1	SW480 rerep inconclusive, ELG1 repair inh inconclusive
O=C(O)c1ccc(S(=O)(=O)c2ccc3c(c2)C(=O)N(c2ccccc2[N+](=O)[O-])C3=O)cc1	none
COc1ccc(C2=NN(C(=O)CSc3nc4ccccc4s3)C(c3ccc(F)cc3)C2)cc1 (stereo unspecified)	none
O=C1CCNc2ccc(-c3ccccc3)cc21	ELG1 repair inh inconclusive, MCF10A rerep 23µM
CC(=O)c1sc(N/N=C/c2cccc(O)c2)nc1C	ELG1 repair inh inconclusive
CC(=O)Nc1ccc(C=NNC(=O)CCCC(=O)NN=Cc2ccc(NC(C)=O)cc2)cc1	none (no result: VP16 counter, ELG1 repair inh, RORgamma inh)
Cn1c(=O)c2c(nc(Oc3ccc4c(c3)OCO4)n2Cc2ccc(Cl)cc2)n(C)c1=O	MCF10A rerep inconclusive
C=CCN(CC=C)C(=S)NC(=O)c1ccc([N+](=O)[O-])cc1	SW480 rerep 3.7µM, VP16 counter 0.13µM, MCF10A rerep inconclusive, RORgamma inh 0.13µM
Cc1cccc(CS(=O)(=O)c2ncc(Cl)c(C(=O)Nc3c(C)cccc3C)n2)c1	SW480 rerep inconclusive, VP16 counter 8.9µM, MCF10A rerep inconclusive, RORgamma inh inconclusive
COc1ccc(C(=O)c2sc3nc(C)cc(-c4cccs4)c3c2N)cc1	SW480 rerep 20.6µM, ELG1 repair inh inconclusive, MCF10A rerep inconclusive
Cc1ccc(NC(=O)C2CCN(S(=O)(=O)c3ccc4c(c3)NC(=O)C(C)S4)CC2)cc1Cl (stereo unspecified)	VP16 counter 7.1µM, ELG1 repair inh 13µM, RORgamma inh inconclusive
Cc1cccc(C)c1NC(=O)CN(C)C(=O)c1cccc(NS(=O)(=O)c2ccccc2)c1	none (no result: VP16 counter, RORgamma inh)
COc1ccc(Cn2c(=O)n(Cc3ccco3)c(=N)c3c4c(sc32)COC(C)(C)C4)cc1	ELG1 repair inh 7.31µM
Cc1nn(-c2ccccc2)c(N2CCCC2)c1/C=N/NC(=S)Nc1ccccc1F	VP16 counter 0.35µM, ELG1 repair inh inconclusive, MCF10A rerep inconclusive, RORgamma inh 0.35µM (no result: SW480 rerep)
CC(C)c1ccc(C2(C)NC(=O)N(CC(=O)NC3(C#N)CCCC3)C2=O)cc1 (stereo unspecified)	none (no result: VP16 counter, RORgamma inh)
CCC(C(=O)Nc1cc(C(=O)Nc2cc(C)ccn2)ccc1Cl)c1ccccc1 (stereo unspecified)	none
COc1ccc(-c2nn(-c3ccccc3)cc2/C=N/NS(=O)(=O)c2ccccc2)cc1	ELG1 repair inh inconclusive, RORgamma inh inconclusive
CCOC(=O)N/N=C\c1ccc(-c2cc(Cl)ccc2Cl)o1	MCF10A rerep inconclusive
O=C(Cn1cc(SCc2cccc(Cl)c2)c2ccccc21)N1CCOCC1	ELG1 repair inh inconclusive
Cn1cnc2c(cnn2C)c1=N	none (no result: VP16 counter, ELG1 repair inh, RORgamma inh)
Cc1ccc(S(=O)(=O)NCc2ccco2)cc1C	none
O=C(COc1ccccc1Cl)NC(=S)N1CCc2ccccc21	SW480 rerep inconclusive, VP16 counter 1.12µM, ELG1 repair inh inconclusive, RORgamma inh 0.708µM
CNc1nc(-c2ccccc2)nnc1C(F)(F)F	VP16 counter inconclusive
CCn1cc(C(=O)NC(C)CCc2ccccc2)c(=O)c2cc(S(=O)(=O)N(C)C)ccc21 (stereo unspecified)	ELG1 repair inh 21µM
COc1ccc(/C=N/NC(=O)c2ccc(N)cc2)cc1Cn1cc([N+](=O)[O-])cn1	SW480 rerep inconclusive, ELG1 repair inh inconclusive, MCF10A rerep inconclusive
COc1ccc(-c2n[nH]c(=S)n2-c2cc(OC)ccc2OC)cc1	SW480 rerep inconclusive, ELG1 repair inh inconclusive, MCF10A rerep inconclusive, RORgamma inh 10µM
Cc1cc(C)nc(Nc2nc(C)c3cc4c(cc3n2)OCO4)n1	SW480 rerep inconclusive, VP16 counter 7.1µM, ELG1 repair inh inconclusive, RORgamma inh 7.1µM
CN(C)C(=O)c1ccc(-c2cc(N(C)Cc3ccco3)ncn2)cc1	VP16 counter inconclusive (no result: SW480 rerep, ELG1 repair inh, MCF10A rerep)
CC1=NN(c2ccccc2)C(=O)C1N=Nc1ccc(N)cc1 (stereo unspecified)	VP16 counter 8.9µM, MCF10A rerep inconclusive
Cc1cc(C)c(OCC(=O)Nc2ccc(S(=O)(=O)N3CCOCC3)cc2)c(C)c1	VP16 counter inconclusive, ELG1 repair inh inconclusive, RORgamma inh 11µM
c1ccc(-c2cc(-c3ccc(N4CCOCC4)cc3)nc3ccccc23)cc1	ELG1 repair inh inconclusive, MCF10A rerep inconclusive
Cc1cc(C)c(C)c(S(=O)(=O)NCc2ccc(C(=O)N3CCCCC3)cc2)c1C	none
Cc1ccc(/C=N/NC(=O)CSc2nc3ccccc3c(=O)n2-c2ccccc2C)s1	SW480 rerep 0.52µM, VP16 counter inconclusive, ELG1 repair inh inconclusive, RORgamma inh inconclusive
Cc1onc(-c2ccccc2)c1C(=O)NNC(=O)c1ccccc1	none (no result: VP16 counter, RORgamma inh)
O=C(O)c1ccc(CN2C(=O)c3cccc4c([N+](=O)[O-])ccc(c34)C2=O)cc1	SW480 rerep 5.8µM, VP16 counter 7.08µM, ELG1 repair inh inconclusive, MCF10A rerep 5.8µM, RORgamma inh inconclusive
CC(=O)NC12CC3CC(C1)CC(C(=O)N(C)Cc1cccc(Cl)c1Cl)(C3)C2	VP16 counter 7.1µM, RORgamma inh inconclusive
O=C(CCCn1c(=O)oc2ccccc21)N1CCN(c2ccccn2)CC1	ELG1 repair inh inconclusive

Source: PubChem BioAssay (National Center for Advancing Translational Sciences (NCATS))
